Experimental findings from PubChem BioAssay (NCATS) are described below.

Results filed as inconclusive are left out. Active and inactive are the calls of the source. Unless noted, calls follow the shape of the dose curve; as a rule, active = well fitted curve in the direction sought with a large enough effect; inconclusive = small, poorly fitted or top-dose-only effect, or another doubt; inactive = no such curve, though single readings can be large; an effect the other way counts as inactive or inconclusive.

Experiment [1] concerns the target Nicotinamide N-methyltransferase (Homo sapiens) (UniProt P40261). Nature of the experiment: Confirmatory Screen for Target Class Profiling of Small Molecule Inhibitors of Methyltransferases (AID 1745852). The following applies: MTase-Glo luminescence, SAH detection, recombinant enzyme; measured here: NNMT max response; stronger effect = lower value.
Experiment [2] addresses Phenylethanolamine N-methyltransferase (Homo sapiens) (UniProt P11086). Described as above. The settings on record: MTase-Glo luminescence, SAH detection, recombinant enzyme; measured here: PNMT max response; stronger effect = lower value.
Experiment [3] has as its target Metallo-beta-lactamase type 2 (Klebsiella pneumoniae) (UniProt C7C422). Nature of the experiment: qHTS to identify inhibitors of the New Delhi Metallo-beta-lactamase (NDM): assay validation screen against the NCATS LOPAC Collection (AID 1794843).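 Also: nitrocefin turnover by NDM-1 measured as 485 nm absorbance at plateau; % is scaled to controls: 0 for no effect and ±100 for the full control effect.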 The settings on record: NDM-1 enzyme, nitrocefin hydrolysis, absorbance 485 nm; series mostly up to 38.4 µM. In short, it runs like this: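 Nitrocefin hydrolysis (50 uM substrate stock) by NDM-1, 2 nM final, was followed by 485 nm absorbance after compound preincubation; buffer was 50 mM HEPES pH 7.0, 1 uM ZnSO4, 0.01% Tween20.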

The target in experiment [4] is Glutathione peroxidase 1 (Homo sapiens) (UniProt P07203). Description: Primary qHTS Assay for Inhibitors of Recombinant Selenoprotein Glutathione Peroxidase 1 (GPX1) (AID 1845191). Also: nearly all actives have a fitted effect of over 65% in size. Also: potency is read from the fitted curve at half-maximal effect. The following applies: recombinant GPX1, GR-coupled NADPH fluorescence, 15 min; series mostly up to 48.8 µM. In short, it runs like this: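 NADPH consumption tracked by fluorescence at 340/450 nm between t=0 and t=15 min, room temperature. Final mix: 10 nM GPX1, 100 nM glutathione reductase, 1 mM GSH, 0.5 mM NADPH, 0.5 mM cumene hydroperoxide, 0.01% BSA; 30 min compound–enzyme preincubation.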
Glutathione peroxidase 1 (Homo sapiens), sequence (P07203 whole entry, looked up): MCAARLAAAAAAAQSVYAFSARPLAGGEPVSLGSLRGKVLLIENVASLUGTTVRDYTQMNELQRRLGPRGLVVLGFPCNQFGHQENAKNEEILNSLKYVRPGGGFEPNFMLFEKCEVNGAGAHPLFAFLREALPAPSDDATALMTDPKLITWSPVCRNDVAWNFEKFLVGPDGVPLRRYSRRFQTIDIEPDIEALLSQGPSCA

Experiment [5] has as its target Phospholipid hydroperoxide glutathione peroxidase GPX4 (Homo sapiens) (UniProt P36969). Nature of the experiment: Primary qHTS Assay for Inhibitors of Recombinant Selenoprotein Glutathione Peroxidase 4 (GPX4) (AID 1845192). Also: nearly all actives have a fitted effect of over 65% in size. Also: potency is read from the fitted curve at half-maximal effect. The settings on record: recombinant GPX4, GR-coupled NADPH fluorescence, 15 min; series mostly up to 50 µM. The method in brief: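 NADPH consumption followed by fluorescence at 340/450 nm, t=0 and after 15 min at room temperature. Reaction started with cumene hydroperoxide (0.5 mM final) after 30 min compound–GPX4 preincubation; final 200 nM GPX4, 100 nM GR, 1 mM GSH, 0.5 mM NADPH.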

The nature of experiment [6]: NCATS anti-infectives library activity on HEK293 viability as a counter-qHTS vs the C. elegans viability qHTS (AID 1745854).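 Also: HEK293 cells exposed to compounds for 24 hr before the viability read; % is scaled to controls: 0 for no effect and ±100 for the full control effect.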 The settings on record: HEK293 viability counter-screen; series mostly up to 83.3 µM. The method in brief:
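Counter-screen for cytotoxicity: HEK293, 24 hr, 37C, compounds up to 41.7 uM final (a dilution series, 1:5). Readout CellTiter-Glo luminescence, 10 min RT. Digitonin control, 83.3 uM final.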

Experiment [7] in a line: NCATS anti-infectives library activity on the primary C. elegans qHTS viability assay (AID 1745855; calls by dose curve). The settings on record: C. elegans worm area imaging, day 7; at 41.8 µM (top of the series) unless noted. In short, it runs like this: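 GFP read-out by 488 nm laser cytometry at day 0, 3 and 7, gated on object perimeter, area and peak intensity, scored viability of PE254-GFP-FLuc worms exposed to compound in S medium with bacterial capsules at 21 °C.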

Metallo-beta-lactamase type 2 (Klebsiella pneumoniae), sequence (C7C422 whole entry, looked up): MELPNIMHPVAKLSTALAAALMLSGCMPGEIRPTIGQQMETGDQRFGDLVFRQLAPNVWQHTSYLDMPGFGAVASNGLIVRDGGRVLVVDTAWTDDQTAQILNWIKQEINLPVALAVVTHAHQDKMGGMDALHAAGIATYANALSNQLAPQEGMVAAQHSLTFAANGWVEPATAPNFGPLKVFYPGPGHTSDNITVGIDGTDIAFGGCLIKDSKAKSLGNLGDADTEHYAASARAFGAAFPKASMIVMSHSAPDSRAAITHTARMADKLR
Nicotinamide N-methyltransferase (Homo sapiens), sequence (P40261 whole entry, looked up): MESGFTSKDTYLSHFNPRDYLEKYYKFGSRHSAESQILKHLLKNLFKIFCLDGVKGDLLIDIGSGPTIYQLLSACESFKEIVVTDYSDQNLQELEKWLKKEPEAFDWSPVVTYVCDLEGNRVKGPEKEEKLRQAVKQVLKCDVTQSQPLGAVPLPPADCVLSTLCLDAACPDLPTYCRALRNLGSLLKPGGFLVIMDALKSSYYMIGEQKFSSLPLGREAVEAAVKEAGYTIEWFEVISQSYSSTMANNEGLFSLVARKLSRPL
Phenylethanolamine N-methyltransferase (Homo sapiens), sequence (P11086 whole entry, looked up): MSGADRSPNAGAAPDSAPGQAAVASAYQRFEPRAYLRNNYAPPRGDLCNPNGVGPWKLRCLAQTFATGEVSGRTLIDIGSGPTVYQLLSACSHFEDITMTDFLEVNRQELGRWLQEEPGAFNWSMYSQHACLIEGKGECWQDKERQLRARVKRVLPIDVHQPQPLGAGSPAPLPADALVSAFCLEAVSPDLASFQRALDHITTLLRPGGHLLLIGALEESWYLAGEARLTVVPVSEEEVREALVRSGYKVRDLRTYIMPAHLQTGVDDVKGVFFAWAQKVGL
Phospholipid hydroperoxide glutathione peroxidase GPX4 (Homo sapiens), sequence (P36969 whole entry, looked up): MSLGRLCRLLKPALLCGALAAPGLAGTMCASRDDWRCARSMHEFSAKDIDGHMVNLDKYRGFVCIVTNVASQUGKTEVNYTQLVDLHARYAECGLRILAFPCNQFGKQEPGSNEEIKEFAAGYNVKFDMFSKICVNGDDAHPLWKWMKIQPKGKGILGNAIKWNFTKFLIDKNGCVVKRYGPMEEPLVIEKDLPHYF

Take `Clc1nccc2c1ccc1ccccc12`: the activity in experiment [1] was -11.8%; in experiment [2], -6.62%. Also, the Potency entry in experiment [3], in experiment [4] and in experiment [5] was “inactive” in each case.

On to `COc1cc(/C=C(\C#N)C(=O)c2ccc(O)c(O)c2)cc(I)c1O`, for which the activity in experiment [1] is -5.85%; in experiment [2] it was 1.08%. Moreover, the Potency result in experiment [4] and in experiment [5] was “inactive” throughout.

Regarding `CCCc1c(OCCCOc2ccc(OCC(=O)O)cc2)ccc(C(C)=O)c1O`, the activity was -16.7% in experiment [1] and 0.821% in experiment [2]. In addition, the Potency entry in experiment [3], in experiment [4] and in experiment [5] was “inactive” each time.

In the case of `NC/C=C\C(=O)O`, the activity in experiment [1] was -7.89%; in experiment [2], 2.22%. Besides, the Potency result in experiment [4] and in experiment [5] was “inactive” throughout.

As for `C[C@](Cc1ccc(O)c(O)c1)(NN)C(=O)O`, the activity was -8.36% in experiment [1] and 2.39% in experiment [2]. For the same compound, the Potency entry in experiment [3], in experiment [4] and in experiment [5] was “inactive” throughout.

Consider `O=c1[nH]ccc2c(O)cccc12`, for which the results for the activity in experiment [1] and in experiment [2] were -0.246% and 1.15%, respectively. Further, the Potency result in experiment [3], in experiment [4] and in experiment [5] was “inactive” each time.

For the compound `CCN1C(=O)C=CC1=O`, the outcome in experiment [6] was “inactive”. Further, the outcome in experiment [7] was “inactive [at 83.3 µM]”. In addition, the Potency result in experiment [3], in experiment [4] and in experiment [5] was “inactive” in each case.

With `CN1Cc2sccc2C(c2ccc(O)c(O)c2)C1` (centres undefined), the activity in experiment [1] was -9.55%; in experiment [2], 2.33%. Moreover, the Potency entry in experiment [4] and in experiment [5] was “inactive” in each case.

Turning to `CCCC[C@@]1(C2CCCC2)Cc2cc(OCC(=O)O)c(Cl)c(Cl)c2C1=O`, the activity in experiment [1] was -66.3%; in experiment [2], 7.03%. The Potency entry in experiment [3], in experiment [4] and in experiment [5] was “inactive” in each case.

As to `C=CCN1CCc2c(cc(O)c(O)c2Cl)C(c2ccccc2)C1` (centres undefined), the activity is -9.01% in experiment [1] and 8.41% in experiment [2]. The Potency entry in experiment [3], in experiment [4] and in experiment [5] was “inactive” each time.

As to `Cn1c(=O)c2[nH]c(-c3ccc(S(=O)(=O)O)cc3)nc2n(C)c1=O`, the activity was -17.8% in experiment [1] and -5.47% in experiment [2]. Also, in experiment [3], the Potency result was “inactive”. For the same compound, the Potency was 10 µM (active) in experiment [4] and 11.2 µM (active) in experiment [5].

For the compound `Fc1ccc(CN(C2=NCCN2)c2c(Cl)cccc2Cl)cc1`, the activity in experiment [1] is -23.8%; in experiment [2] it was -2.64%. Further, the Potency entry in experiment [3], in experiment [4] and in experiment [5] was “inactive” each time.

On to `NCC(O)C1CCCCCCC1` (centres undefined), for which the activity was -12% in experiment [1] and -45.1% in experiment [2]. In addition, the Potency entry in experiment [3], in experiment [4] and in experiment [5] was “inactive” each time.

Turning to `NS(=O)(=O)c1cccc2c1c([N+](=O)[O-])cc1nc(O)c(O)nc12`, the figures for the activity in experiment [1] and in experiment [2] were -6.69% and 1.61%, respectively. Besides, the Potency entry in experiment [3], in experiment [4] and in experiment [5] was “inactive” each time.

For `O=C(O)Cc1ccc(O)c(O)c1`, the activity came out at 0.212% in experiment [1] and 4.32% in experiment [2]. Further, the Potency result in experiment [3], in experiment [4] and in experiment [5] was “inactive” in each case.

As to `Oc1cc(O)c2c(c1)O[C@H](c1ccc(O)c(O)c1)[C@@H](O)C2`, the values for the activity in experiment [1] and in experiment [2] were -7.72% and 7.68%, respectively. The outcome in experiment [6] and in experiment [7] was “inactive” in each case. The Potency entry in experiment [3], in experiment [4] and in experiment [5] was “inactive” in each case.
